The values below come from article PMC4336329 (PLoS ONE, 2015).

Structures are written as SMILES. Out of some 310,000 compounds screened, about 2,200 (0.71%) showed an effect of 50% or more. The effect is printed as a negative number. This is one part of a sample in which strong results are shown more often than they occur.

This test deals with human ether-à-go-go-related gene (hERG) potassium channel (human, UniProt Q12809). Put plainly: primary screen, population patch clamp on CHO cells stably expressing hERG; higher = less effect of the substance.
human ether-à-go-go-related gene (hERG) potassium channel, sequence (Q12809 whole entry, looked up): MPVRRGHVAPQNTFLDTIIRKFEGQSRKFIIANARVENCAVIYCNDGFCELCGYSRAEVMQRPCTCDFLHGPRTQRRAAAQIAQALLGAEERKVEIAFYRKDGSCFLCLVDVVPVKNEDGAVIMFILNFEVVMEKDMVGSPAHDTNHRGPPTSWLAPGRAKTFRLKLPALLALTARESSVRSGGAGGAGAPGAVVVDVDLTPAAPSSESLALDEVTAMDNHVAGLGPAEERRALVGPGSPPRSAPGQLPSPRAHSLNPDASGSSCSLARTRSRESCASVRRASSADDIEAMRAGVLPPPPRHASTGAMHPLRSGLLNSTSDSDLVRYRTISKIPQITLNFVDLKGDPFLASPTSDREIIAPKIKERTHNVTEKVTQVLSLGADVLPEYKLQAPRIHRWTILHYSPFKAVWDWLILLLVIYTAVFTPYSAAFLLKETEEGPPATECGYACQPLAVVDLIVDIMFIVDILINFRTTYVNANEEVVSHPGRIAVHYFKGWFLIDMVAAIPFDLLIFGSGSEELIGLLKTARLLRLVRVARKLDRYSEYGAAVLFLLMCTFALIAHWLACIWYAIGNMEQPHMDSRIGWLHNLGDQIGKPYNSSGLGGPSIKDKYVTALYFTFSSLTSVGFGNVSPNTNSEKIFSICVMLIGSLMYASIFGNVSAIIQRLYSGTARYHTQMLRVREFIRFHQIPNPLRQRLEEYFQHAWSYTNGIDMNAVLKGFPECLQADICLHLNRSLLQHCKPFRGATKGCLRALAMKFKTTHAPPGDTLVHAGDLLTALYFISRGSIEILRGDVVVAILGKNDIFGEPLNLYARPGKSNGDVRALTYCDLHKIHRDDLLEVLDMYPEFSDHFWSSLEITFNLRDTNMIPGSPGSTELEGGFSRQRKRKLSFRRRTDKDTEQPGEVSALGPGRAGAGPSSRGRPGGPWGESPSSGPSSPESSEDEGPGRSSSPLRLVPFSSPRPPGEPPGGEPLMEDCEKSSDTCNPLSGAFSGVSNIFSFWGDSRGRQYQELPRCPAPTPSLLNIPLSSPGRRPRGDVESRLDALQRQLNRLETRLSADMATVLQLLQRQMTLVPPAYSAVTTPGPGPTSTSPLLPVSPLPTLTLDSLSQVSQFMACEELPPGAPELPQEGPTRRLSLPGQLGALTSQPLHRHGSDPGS
For `O=C(Oc1ccc(OC(=O)c2ccncc2)cc1)c1ccncc1`, the “hERG current change (%, negative = inhibition) at 1uM” value is reported as 0.316%.
`COc1cc(C(=O)OCC(=O)N2CCC(Cc3ccccc3)CC2)cc(OC)c1OC`: the “hERG current change (%, negative = inhibition) at 1uM” value came out at 13.4%.
As for `COc1ccc(NC(=O)CSc2nc3ccccc3c(=O)n2CCCN2CCCCC2)c(OC)c1`, the figure is -27.7%.
Consider `Cc1cc(C)c2[nH]c3nc(SCC(=O)O)nnc3c2c1`, for which the “hERG current change (%, negative = inhibition) at 1uM” value was 16.7%.
Turning to `Cc1cc(C)nc(NS(=O)(=O)c2ccc(Br)cc2)n1`, the “hERG current change (%, negative = inhibition) at 1uM” value is 21.2%.
The result for `c1ccc2c(NCCCN3CCOCC3)c3ccccc3nc2c1` reads -54.2%.
As for `Cc1ccc(C(=O)c2c3ccc(C(F)(F)F)cc3[n+]([O-])n2CCCC(N)=O)cc1`, the figure is -39%; as for `Cc1ccccc1N/N=C1\CCCNC1=O`, 6.51%; as for `CCN1CCN(C(=O)COc2ccc(S(=O)(=O)Nc3ccc(Cl)cc3)cc2)CC1`, 12.1%.
As for `Cc1cc(-c2nn(-c3ccccc3F)cc2CN2CCC(O)CC2)c(C)s1`, the figure is -0.852%; as for `COc1cccc(OC)c1OCCCN1CCC(Cc2ccccc2)CC1.O=C(O)C(=O)O`, -79.3%.
In the case of `Cc1[nH]c(=O)[nH]c(=O)c1S(=O)(=O)N1CCC(C(=O)NC(C)c2ccccc2)CC1` (centres unmarked), the “hERG current change (%, negative = inhibition) at 1uM” value was 7.35%.
For the compound `CC(C)=CC(=O)N1CCCC(N2CCN(c3ccc(F)cc3)CC2)C1` (centres unmarked), the “hERG current change (%, negative = inhibition) at 1uM” value came to 19.1%.
In the case of `CCOC(=O)C1(CCc2ccccc2)CCN(Cc2c(O)cccc2OC)CC1`, the “hERG current change (%, negative = inhibition) at 1uM” value came to -28.7%.
As for `CCN1CCN(c2ccc(S(=O)(=O)N3CCOCC3)cc2NC(=O)/C=C/c2ccc([N+](=O)[O-])cc2)CC1`, the figure is -50.5%; as for `CCN(CC)CC(O)CN(c1ccccc1)S(=O)(=O)c1ccc2ccccc2c1.Cl` (centres unmarked), -78.5%.
As for `CCN(CC)CCn1c(NS(=O)(=O)c2ccc(C)cc2)nc2ccccc21`, the figure is -17.8%.
As for `COc1ccc(CCC(=O)N2CCN(C3CCCCC3)CC2)cc1`, the figure is -56.7%; as for `CCCSc1nc2c(c(=O)[nH]c(=O)n2C)n1Cc1ccccc1`, 2.13%.
As to `C[C@]12CCC(=O)CC1CCC1C2CC[C@]2(C)C(OC(=O)CCC(=O)O)CCC12` (some centres unmarked), the “hERG current change (%, negative = inhibition) at 1uM” value was determined as 9.84%.
The result for `COc1ccccc1Oc1ccc2c(c1)C(=O)N(c1ccc(Br)c3cccnc13)C2=O` reads 1.75%.
The result for `Cc1cccn2c(CN[C@@H]3CCCC[C@H]3c3ccccc3)c(C(=O)N3CCOCC3)nc12` reads 4.31%; that for `COc1ccc(/C=C/C(=O)NC2CCN(Cc3ccccc3)CC2)cc1OC`, 12%; that for `O=C(CCCCCn1c(=O)[nH]c2ccccc2c1=O)NCCCN1CCN(c2ccccc2F)CC1`, -84.6%.
As for `Cl.Nc1cc(F)ccc1N1CCCCCC1`, the figure is 12.7%; as for `COc1ccc(-c2cc(C(=O)N3CCN(c4ccccc4F)CC3)c3ccccc3n2)c(OC)c1`, 4.75%; as for `CCC(NS(=O)(=O)c1cccs1)c1ccc(C)cc1` (centres unmarked), 8.69%.
Regarding `COc1ccc(N=C2SCCCN2C)cc1.I`, the “hERG current change (%, negative = inhibition) at 1uM” value is 15.8%.
The result for `CCN1CCN(CCCNC(=O)CCC(=O)N2CC(C)Oc3ccc(C)cc32)CC1` (centres unmarked) reads 6.55%; that for `COc1ccccc1NC(=O)C(C)N1CCN(C/C=C/c2ccccc2)CC1` (centres unmarked), -75.2%.
The result for `Cn1nc(C(F)(F)F)cc1Oc1ncc(C(F)(F)F)cc1Cl` reads 12.5%; that for `OCC1(Cc2ccc(Cl)cc2)CCN(Cc2ccc3nsnc3c2)CC1`, -6.01%.
With `COc1ccc(N2CCN(C(=O)c3cc(=O)c4cc(C)ccc4o3)CC2)cc1`, the “hERG current change (%, negative = inhibition) at 1uM” value is listed as -3.09%.
The result for `COc1ccccc1Nc1c2ccccc2nc2ccccc12` reads -18.4%; that for `Cc1ccc(-n2ncc3c2CC(C)(C)CC3NC(=O)c2cc[n+]([O-])cc2)cc1` (centres unmarked), -62.7%.
The result for `Cn1c(=O)oc2cc(S(=O)(=O)NCCN3CCN(c4ccccc4F)CC3)ccc21` reads 3.83%; that for `CN(C)CCCN(C(=O)c1ccco1)c1nc2c(F)cccc2s1.Cl`, -62.9%; that for `O=C(O)Cn1c(=O)c2c(c3ccccc31)CCC2`, 11.5%.
The result for `CCCN(CCC)S(=O)(=O)c1ccc(NC(=O)c2cc(C(=O)OC)cc([N+](=O)[O-])c2)cc1` reads 16.7%; that for `Cc1cc(C)cc(NC(=O)C(c2ccccc2)N2CCCC2)c1` (centres unmarked), 12.6%; that for `Cc1ccc(-c2noc(CN3CCCCC3)n2)cc1`, 31.5%.
Consider `CCCCCn1c(SC(C)C(C)=O)nc2c1c(=O)[nH]c(=O)n2C` (centres unmarked), for which the “hERG current change (%, negative = inhibition) at 1uM” value is given as -91.2%.
As for `Cc1cccc2[nH]c3c(N4CCN(C(=O)c5ccco5)CC4)ncnc3c12`, the figure is -5.77%; as for `O=C(COC(=O)Cc1ccc(Br)cc1)NC1CCCCCC1`, 11.4%; as for `O=c1cc(-c2ccccc2F)oc2ccccc12`, 2.56%.
As to `COc1ccccc1C(=O)Nc1ccnn1C1CCN(C(=O)C(C)(C)C)CC1`, the “hERG current change (%, negative = inhibition) at 1uM” value came to -6.95%.
As for `COc1ccc(C(=O)C2CCCN(Cc3cc(Cl)ccc3O)C2)c(OC)c1` (centres unmarked), the figure is 12.6%; as for `O=C(Nc1cc(C(F)(F)F)ccc1Cl)C(NCc1ccccc1)c1ccccc1` (centres unmarked), 15.6%; as for `c1cc2c(cc1C1CCCCC1)c1c3n2CCN=C3CCC1`, 11.4%.
With `Cc1ccc(NC(=S)N(CCC(C)C)C(C)c2ccncc2)c(Cl)c1` (centres unmarked), the “hERG current change (%, negative = inhibition) at 1uM” value was determined as 10.9%.
As for `Nc1nc(CN2CCN(Cc3ccccc3)CC2)nc(Nc2ccccc2)n1`, the figure is -56.3%; as for `O=C(NCCCN1CCCC1=O)c1ccc(Cl)c(S(=O)(=O)N2CCCCC2)c1`, 9.57%.
As for `O=C(Nc1cc(Cl)ccc1N1CCOCC1)c1cc2ccccc2o1`, the figure is 8.14%; as for `CC1CN(S(=O)(=O)c2cccc(C(=O)NCC3COc4ccccc4O3)c2)CC(C)O1` (centres unmarked), 0.895%; as for `CCN(CC)S(=O)(=O)c1cccc(C(=O)Oc2cccc(NC(=O)c3cccs3)c2)c1`, 7.05%.
As to `COc1ccc(F)cc1C(=O)C1CCCN(Cc2c[nH]c3ccccc23)C1` (centres unmarked), the “hERG current change (%, negative = inhibition) at 1uM” value is listed as -18.6%.
As for `CC1CN(c2nn3c(=O)c4ccccc4nc3c3ccccc23)CC(C)O1` (centres unmarked), the figure is -0.465%.
As for `COc1ccc(CCNC(=O)c2cccc3ccccc23)cc1OC`, the figure is 22%.
The result for `COCCn1c(C)cc(C(=O)CSc2nncn2-c2ccccc2)c1C` reads 8.85%; that for `CCN1CCN(CCCOc2ccccc2-c2ccccc2)CC1.O=C(O)C(=O)O`, -16.6%; that for `O=C(Nc1ccc(F)cc1)c1nc[nH]c1C(=O)O`, 18.5%.
On to `COc1ccc2[nH]c(CN3CCN(CC(C)C)C(CCO)C3)c(C)c2c1` (centres unmarked), for which the “hERG current change (%, negative = inhibition) at 1uM” value was 5.18%.
The result for `CC1CCCCN1C(=O)c1ccc(COc2ccc([N+](=O)[O-])cc2)o1` (centres unmarked) reads -18.9%; that for `COCCCn1c(=N)c(C(=O)NC2CCCCC2)cc2c(=O)n3ccccc3nc21`, -81.6%; that for `Cl.NS(=O)(=O)c1ccc(CCNCc2cc(Cl)ccc2OCc2ccccc2)cc1`, -59.3%.
The result for `CC(C)CNS(=O)(=O)c1ccc(OCC(=O)Nc2ccc3c(c2)OCCO3)cc1` reads 14.4%.
For the compound `O=C(CN1CCN(S(=O)(=O)N2CCCCC2)CC1)Nc1ccc(Br)cc1`, the “hERG current change (%, negative = inhibition) at 1uM” value is on record as 2.87%.
As for `CC(C)(C)C1CCC(OC(=O)CN2CCCCC2)CC1` (centres unmarked), the “hERG current change (%, negative = inhibition) at 1uM” value was 2.3%.
As for `COc1ccc(C(=O)N2CCN(CCc3ccccc3)CC2)cc1[N+](=O)[O-]`, the figure is -73.5%; as for `Cc1cc2ccccc2c(=O)n1CC(=O)NCc1ccco1`, 18.5%; as for `COc1ccc(NS(=O)(=O)c2cccc(C(=O)N3CCCC(C)C3)c2)cc1` (centres unmarked), 3.3%.
As for `COc1ccc(-c2[nH]n(-c3ccc([N+](=O)[O-])cc3)c(=O)c2C=NCCN2CCNCC2)cc1`, the figure is 2.86%; as for `CNc1nnc(-c2ccc(C)cc2)c2ccccc12`, -5.45%.
The result for `O=C(NCCN1CCN(Cc2ccccc2)CC1)c1ccc(CS(=O)(=O)c2ccc(Br)cc2)o1` reads -50.5%.
Turning to `Cc1ccc(C(=O)NCCN2C3=NC[C@H](C)N3C[C@H]2Cc2ccc(O)cc2)cc1Br`, the “hERG current change (%, negative = inhibition) at 1uM” value is given as 9.94%.
As for `Cc1ccc(OCCN2CCNCC2)c([N+](=O)[O-])c1.O=C(O)C(=O)O`, the figure is 17.4%; as for `NC(=O)c1oc2ccccc2c1NC(=O)c1ccc(F)cc1`, 11.1%.
On to `Cl.Oc1ccc(CCNc2c3ccccc3nc3ccccc23)cc1O`, for which the “hERG current change (%, negative = inhibition) at 1uM” value is on record as -3.93%.
As for `COc1cc(/C(C)=N/N2CCN(Cc3ccc(C)cc3)CC2)ccc1O`, the figure is -3.97%.
On to `CCc1nc2ccc(C(=O)N3CCN(c4ccc([N+](=O)[O-])cc4)CC3)cc2nc1CC`, for which the “hERG current change (%, negative = inhibition) at 1uM” value was determined as -38.2%.
